Measured values taken from the antibiotic and cytotoxicity screens of Wong et al. (2023).
The campaign covered roughly 39,000 compounds. About 3,300 (8.5%) were called active. The full list was thinned out, with actives kept by preference.

The compounds below were run on HepG2 (assay: cytotoxicity call (relative viability < 0.9)). Conditions: 10 µM.

Row | Compound | cytotoxicity call
1 | C[C@@H]1CCCCO[C@@H](CN(C)Cc2ccc(C(=O)O)cc2)[C@H](C)CN([C@H](C)CO)C(=O)c2cc(NC(=O)Cc3ccccc3)ccc2O1 | inactive
2 | C[C@H]1CN([C@@H](C)CO)C(=O)Cc2cc(NC(=O)Cc3ccccc3)ccc2O[C@H]1CN(C)Cc1ccc(-c2ccccc2)cc1 | active
3 | COc1ccc(S(=O)(=O)Nc2ccc3c(c2)C(=O)N([C@H](C)CO)C[C@H](C)[C@H](CN(C)C(=O)c2ccccc2)OCCCC[C@H](C)O3)cc1 | inactive
4 | Cc1cccc(S(=O)(=O)N2C[C@H](O)COC[C@H]3O[C@H](CC(=O)NCCCN4CCOCC4)CC[C@@H]32)c1 | inactive
5 | COc1ccc2c(c1)c(-c1ccccc1)nn2-c1ccc(C)cc1 | inactive
6 | O=C(O)c1ccc[nH]1 | inactive
7 | C[C@H]1CN([C@@H](C)CO)C(=O)c2cccc(NS(=O)(=O)c3ccc(Cl)cc3)c2O[C@@H]1CN(C)Cc1ccc(Oc2ccccc2)cc1 | active
8 | CCCCC[C@@H](C)N | inactive
9 | C[C@@H]1CCCCO[C@H](CN(C)C(=O)Nc2ccc(C(F)(F)F)cc2)[C@@H](C)CN([C@H](C)CO)C(=O)c2cc(NC(=O)CCCCCC(=O)Nc3ccccc3N)ccc2O1 | inactive
10 | C[C@H]1CN([C@@H](C)CO)C(=O)Cc2cc(NS(=O)(=O)c3ccccc3)ccc2O[C@@H]1CN(C)Cc1ccc(Cl)c(Cl)c1 | active
11 | COc1ccc(S(=O)(=O)N(C)C[C@@H]2Oc3ncc(C#Cc4ccc(OC)c(OC)c4)cc3C(=O)N([C@H](C)CO)C[C@@H]2C)cc1 | active
12 | C[C@@H](Oc1ccccc1Cl)c1nc2ccc(Cl)cc2[nH]1 | inactive
13 | C[C@@H]1CN([C@@H](C)CO)C(=O)c2cc(NS(=O)(=O)c3ccccc3)ccc2O[C@@H]1CN(C)C(=O)Nc1cccc2ccccc12 | inactive
14 | C[C@H]1CC=CC[C@H](c2cccc(Cl)c2)NC(=O)[C@H](Cc2ccccc2)N(C)C(=O)c2ccccc2O1 | inactive
15 | COCCNC(=O)c1ccc(N2C[C@H]3C[C@@H](C2)c2cccc(=O)n2C3)c(NC(=O)c2ccc(OC)cc2)c1 | inactive
16 | CC(C)NC(=O)Nc1ccc2c(c1)CC(=O)N([C@H](C)CO)C[C@H](C)[C@@H](CN(C)S(=O)(=O)c1ccccc1)O2 | inactive
17 | OCc1cc(O)c2c(O)c3c(O)cccc3c(O[C@@H]3O[C@H](CO)[C@H](O)[C@@H](O)[C@H]3O)c2c1 | inactive
18 | C[C@H](CO)N1C[C@H](C)[C@H](CN(C)C(=O)Nc2ccccc2C(F)(F)F)OCc2cn(nn2)CCCC1=O | inactive
19 | COc1ccc2c3c(n(c2c1)C)[C@H](CO)N(Cc1ccccc1)C[C@]13CCN(CC1)C(=O)Nc1cccc(c1)F | inactive
20 | C[C@@H]1CCCCO[C@H](CN(C)C(=O)Nc2ccccc2)[C@H](C)CN([C@H](C)CO)C(=O)c2cc(NC(=O)NC3CCCCC3)ccc2O1 | inactive
21 | C=CC1=C(C)C2=NC/1=C\C1=NC(=C\C3=NC(=C\C4=NC(=C\2)/C(C)=C4CCC(=O)O)/C(CCC(=O)O)=C3C)/C(C=C)=C1C | inactive
22 | C[C@H]1CN([C@@H](C)CO)C(=O)c2cc(C#Cc3ccccc3F)cnc2O[C@@H]1CN(C)S(=O)(=O)c1ccccc1 | inactive
23 | COc1ccc(S(=O)(=O)Nc2ccc3c(c2)C(=O)N([C@H](C)CO)C[C@H](C)[C@@H](CN(C)Cc2ccc(Cl)c(Cl)c2)OCCCC[C@@H](C)O3)cc1 | active

Row | Compound | cytotoxicity call
24 | C[C@@H]1CN([C@@H](C)CO)C(=O)Cc2cc(NC(=O)C3CCCCC3)ccc2O[C@H]1CN(C)Cc1ccc(Oc2ccccc2)cc1 | inactive
25 | C[C@@H]1CCCCO[C@@H](CN(C)Cc2ccc3c(c2)OCO3)[C@@H](C)CN([C@@H](C)CO)C(=O)c2cc(NC(=O)Nc3cccc4ccccc34)ccc2O1 | inactive
26 | C[C@H]1CN([C@@H](C)CO)C(=O)Cc2cc(NC(=O)CCCCCC(=O)Nc3ccccc3N)ccc2O[C@@H]1CN(C)CC1CCCCC1 | inactive
27 | C[C@@H]1CN([C@@H](C)CO)S(=O)(=O)c2ccc(C#Cc3cccc(F)c3)cc2O[C@@H]1CN(C)S(=O)(=O)c1ccccc1F | inactive
28 | C[C@H](O)C#Cc1ccc2c(c1)O[C@H](CN(C)C(=O)c1ccncc1)[C@@H](C)CN([C@@H](C)CO)S2(=O)=O | inactive
29 | CC(/C=C/C(=O)NO)=C\c1ccccc1OCc1cn(CC(=O)N2CCN(c3ccccc3)CC2)nn1 | inactive
30 | C[C@@H]1CN([C@H](C)CO)C(=O)Cc2cc(NC(=O)CCC(F)(F)F)ccc2O[C@@H]1CN(C)Cc1ccc(Oc2ccccc2)cc1 | active
31 | C[C@@H]1CCCCO[C@@H](CN(C)C(=O)Nc2cccc3ccccc23)[C@H](C)CN([C@H](C)CO)C(=O)c2cc(NC(=O)CCC(F)(F)F)ccc2O1 | inactive
32 | C[C@@H]1CN([C@@H](C)CO)C(=O)Cc2cc(NC(=O)CCN3CCOCC3)ccc2O[C@H]1CN(C)Cc1ccncc1 | inactive
33 | C[C@H]1CCCCO[C@H](CN(C)S(=O)(=O)c2ccc(Cl)cc2)[C@@H](C)CN([C@@H](C)CO)C(=O)c2cc(NC(=O)Nc3ccc(F)cc3)ccc2O1 | inactive
34 | C[C@@H]1CN([C@@H](C)CO)S(=O)(=O)c2ccc(C#Cc3ccncc3)cc2O[C@H]1CN(C)C(=O)C1CCOCC1 | active
35 | C=CC(C)(O)CCC=C(C)C (stereo unspecified) | inactive
36 | COCCNC(=O)C[C@@H]1CC[C@@H]2[C@H](COc3ccc(NS(=O)(=O)c4ccc(Cl)cc4)cc3C(=O)N2C)O1 | inactive
37 | C[C@H](CO)N1C[C@H](C)[C@H](CN(C)C(=O)Nc2ccccc2)Oc2ccc(NC(=O)Nc3ccc(C(F)(F)F)cc3)cc2CC1=O | active
38 | Cc1noc(C)c1NC(=O)Nc1ccc2c(c1)CC(=O)N([C@@H](C)CO)C[C@H](C)[C@@H](CN(C)Cc1ccc(Oc3ccccc3)cc1)O2 | inactive
39 | C[C@@H]1CN([C@@H](C)CO)C(=O)c2cc(NC(=O)NC3CCCCC3)ccc2O[C@@H]1CN(C)S(C)(=O)=O | inactive
40 | CCOc1ccc(Nc2nc3c(=O)nc[nH]c3n2[C@H]2O[C@@H](CO)[C@@H](O)[C@@H]2O)cc1 | inactive
41 | C[C@H](CO)N1C[C@H](C)[C@H](CN(C)Cc2ccc(C(=O)O)cc2)Oc2ccc(NS(=O)(=O)c3cn(C)cn3)cc2CC1=O | inactive
42 | Cc1ccc(S(=O)(=O)Nc2ccc3c(c2)C(=O)N([C@H](C)CO)C[C@@H](C)[C@@H](CN(C)Cc2ccc(C(F)(F)F)cc2)O3)cc1 | active
43 | CCOC(=O)[C@H]1C/C=C/C[C@H](C(=O)OCC)C(=O)O[C@H]2[C@@H](OC)O[C@H](CO)[C@@H](OC(=O)Nc3ccc(Br)cc3)[C@@H]2OC1=O | active
44 | CN(C)CC(=O)N[C@@H]1C=C[C@@H](CC(=O)NCCN2CCCCC2)O[C@H]1CO | inactive
45 | C[C@H]1CN([C@@H](C)CO)C(=O)c2cccc(NC(=O)Nc3ccc(F)cc3)c2O[C@H]1CN(C)CC1CCCCC1 | inactive
46 | CC(C)NC(=O)N(C)C[C@H]1Oc2ccc(NC(=O)CCC(F)(F)F)cc2CC(=O)N([C@H](C)CO)C[C@H]1C | inactive
